# In all, about 5,500 compounds went through this assay and about 2,000 (36%) were called active. Inconclusive results (about 18%) are left out. The list shows a part of the results. Unmarked numbers belong to inactive results. Cut-off read from the data, not from the text of the source: active = normalized growth mostly below about 0.91 (no sharp cut-off); inconclusive = no clear call, values can overlap the other calls; inactive = mostly above about 0.92.
# Assay: chemical genetic growth profiling, strain panel (AID 1159580);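 note: tested at 20 µM; growth read once vehicle control cultures reached saturation at 30 °C; 1 = growth at the plate median or of vehicle wells; lower values mean less growth of the strain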
# Details: growth OD
smiles,measurement,setting,value
CC(=O)O[C@H]1CC[C@@]2(C)C(C[C@@H](OC(C)=O)[C@]3(C)C2CC[C@@]2(C)[C@H](c4ccoc4)OC(=O)[C@H]4O[C@]423)C1(C)C (stereo partly drawn),normalized growth,"S. cerevisiae deletion strains, locus YJL187C, strain SWE1, hits give low values",1
same,normalized growth,"S. cerevisiae deletion strains, locus YJR066W, strain TOR1, hits give low values",0.997
same,normalized growth,"S. cerevisiae deletion strains, locus YKL009W, strain mrt4, hits give low values",1.47 [resistant] (active)
same,normalized growth,"S. cerevisiae deletion strains, locus YKL068W, hits give low values",1
same,normalized growth,"S. cerevisiae deletion strains, locus YKL085W, strain MDH1 (second series), hits give low values",1.04
same,normalized growth,"S. cerevisiae deletion strains, locus YKL085W, strain MDH1, hits give low values",1.04
same,normalized growth,"S. cerevisiae deletion strains, locus YKL160W, strain elf1, hits give low values",1.02
same,normalized growth,"S. cerevisiae deletion strains, locus YKL190W, strain CNB1, hits give low values",1
same,normalized growth,"S. cerevisiae deletion strains, locus YKR001C, strain vps1, hits give low values",1
same,normalized growth,"S. cerevisiae deletion strains, locus YKR026C, strain gcn3, hits give low values",0.971
same,normalized growth,"S. cerevisiae deletion strains, locus YKR091W, strain srl3, hits give low values",0.991
same,normalized growth,"S. cerevisiae deletion strains, locus YLL001W, strain dnm1, hits give low values",0.988
same,normalized growth,"S. cerevisiae deletion strains, locus YLL026W, hits give low values",0.995
same,normalized growth,"S. cerevisiae deletion strains, locus YLL041C, strain sdh2, hits give low values",0.987
same,normalized growth,"S. cerevisiae deletion strains, locus YLR027C, strain aat2, hits give low values",1
same,normalized growth,"S. cerevisiae deletion strains, locus YLR039C, strain RIC1, hits give low values",1.01
same,normalized growth,"S. cerevisiae deletion strains, locus YLR058C, strain SHM2, hits give low values",1.01
same,normalized growth,"S. cerevisiae deletion strains, locus YLR102C, strain apc9, hits give low values",1.02
same,normalized growth,"S. cerevisiae deletion strains, locus YLR113W, strain HOG1, hits give low values",0.991
same,normalized growth,"S. cerevisiae deletion strains, locus YLR221C, strain rsa3, hits give low values",1.01
same,normalized growth,"S. cerevisiae deletion strains, locus YLR258W, strain gsy2, hits give low values",0.994
same,normalized growth,"S. cerevisiae deletion strains, locus YLR262C, strain YPT6 (second series), hits give low values",1.05
same,normalized growth,"S. cerevisiae deletion strains, locus YLR262C, strain YPT6, hits give low values",1.1
same,normalized growth,"S. cerevisiae deletion strains, locus YLR268W, strain sec22, hits give low values",0.999
same,normalized growth,"S. cerevisiae deletion strains, locus YLR320W, strain mms22, hits give low values",1.01
same,normalized growth,"S. cerevisiae deletion strains, locus YLR330W, strain CHS5, hits give low values",1.01
same,normalized growth,"S. cerevisiae deletion strains, locus YLR342W, strain FKS1, hits give low values",0.994
same,normalized growth,"S. cerevisiae deletion strains, locus YLR357W, strain rsc2, hits give low values",0.951
same,normalized growth,"S. cerevisiae deletion strains, locus YLR370C, strain arc18, hits give low values",0.996
same,normalized growth,"S. cerevisiae deletion strains, locus YLR371W, strain rom2, hits give low values",1.01
same,normalized growth,"S. cerevisiae deletion strains, locus YLR384C, strain iki3, hits give low values",1
same,normalized growth,"S. cerevisiae deletion strains, locus YLR418C, strain cdc73, hits give low values",1.06
same,normalized growth,"S. cerevisiae deletion strains, locus YML016C, strain PPZ1, hits give low values",1.02
same,normalized growth,"S. cerevisiae deletion strains, locus YML032C, strain rad52, hits give low values",1.01
same,normalized growth,"S. cerevisiae deletion strains, locus YML120C, strain ndi1, hits give low values",0.989
same,normalized growth,"S. cerevisiae deletion strains, locus YML124C, strain tub3, hits give low values",1.01
same,normalized growth,"S. cerevisiae deletion strains, locus YMR058W, strain fet3, hits give low values",1
same,normalized growth,"S. cerevisiae deletion strains, locus YMR078C, strain ctf18, hits give low values",1.02
same,normalized growth,"S. cerevisiae deletion strains, locus YMR125W, strain sto1, hits give low values",0.99
same,normalized growth,"S. cerevisiae deletion strains, locus YMR129W, hits give low values",0.996
same,normalized growth,"S. cerevisiae deletion strains, locus YMR205C, strain PFK2, hits give low values",0.968
same,normalized growth,"S. cerevisiae deletion strains, locus YMR223W, strain ubp8, hits give low values",1.03
same,normalized growth,"S. cerevisiae deletion strains, locus YMR231W, strain pep5, hits give low values",0.994
same,normalized growth,"S. cerevisiae deletion strains, locus YMR263W, strain SAP30, hits give low values",1.02
same,normalized growth,"S. cerevisiae deletion strains, locus YMR307W, strain GAS1, hits give low values",0.994
same,normalized growth,"S. cerevisiae deletion strains, locus YNL067W, strain RPL9B, hits give low values",1.05
same,normalized growth,"S. cerevisiae deletion strains, locus YNL071W, strain lat1, hits give low values",1
same,normalized growth,"S. cerevisiae deletion strains, locus YNL183C, strain NPR1, hits give low values",1
same,normalized growth,"S. cerevisiae deletion strains, locus YNL209W, strain ssb2, hits give low values",1
same,normalized growth,"S. cerevisiae deletion strains, locus YNL233W, strain BNI4, hits give low values",1.05
same,normalized growth,"S. cerevisiae deletion strains, locus YNL248C, strain rpa49, hits give low values",1.01
same,normalized growth,"S. cerevisiae deletion strains, locus YNL250W, strain rad50, hits give low values",1.05
same,normalized growth,"S. cerevisiae deletion strains, locus YNL271C, strain bni1, hits give low values",1.02
same,normalized growth,"S. cerevisiae deletion strains, locus YNL298W, strain CLA4, hits give low values",1.01
same,normalized growth,"S. cerevisiae deletion strains, locus YNL307C, strain MCK1, hits give low values",1.02
same,normalized growth,"S. cerevisiae deletion strains, locus YNL322C, strain KRE1 (second series), hits give low values",0.997
same,normalized growth,"S. cerevisiae deletion strains, locus YNR049C, strain mso1, hits give low values",0.985
same,normalized growth,"S. cerevisiae deletion strains, locus YNR052C, strain pop2, hits give low values",1.03
same,normalized growth,"S. cerevisiae deletion strains, locus YOL006C, strain TOP1, hits give low values",1.04
same,normalized growth,"S. cerevisiae deletion strains, locus YOL012C, strain htz1",0.707
same,normalized growth,"S. cerevisiae deletion strains, locus YOL147C, strain pex11, hits give low values",1.01
same,normalized growth,"S. cerevisiae deletion strains, locus YOR001W, strain rrp6, hits give low values",1.02
same,normalized growth,"S. cerevisiae deletion strains, locus YOR061W, strain CKA2, hits give low values",1
same,normalized growth,"S. cerevisiae deletion strains, locus YOR069W, strain VPS5, hits give low values",1.01
same,normalized growth,"S. cerevisiae deletion strains, locus YOR070C, strain gyp1, hits give low values",0.997
same,normalized growth,"S. cerevisiae deletion strains, locus YOR080W, strain dia2, hits give low values",0.996
same,normalized growth,"S. cerevisiae deletion strains, locus YOR083W, strain WHI5, hits give low values",1.03
same,normalized growth,"S. cerevisiae deletion strains, locus YOR106W, strain vam3, hits give low values",1.03
same,normalized growth,"S. cerevisiae deletion strains, locus YOR136W, strain idh2, hits give low values",1.02
same,normalized growth,"S. cerevisiae deletion strains, locus YOR144C, strain elg1, hits give low values",1.01
same,normalized growth,"S. cerevisiae deletion strains, locus YOR184W, strain ser1, hits give low values",1
same,normalized growth,"S. cerevisiae deletion strains, locus YOR231W, strain MKK1, hits give low values",1.02
same,normalized growth,"S. cerevisiae deletion strains, locus YOR265W, strain rbl2, hits give low values",1
same,normalized growth,"S. cerevisiae deletion strains, locus YOR270C, strain vph1, hits give low values",1.01
same,normalized growth,"S. cerevisiae deletion strains, locus YOR290C, strain snf2, hits give low values",0.942
same,normalized growth,"S. cerevisiae deletion strains, locus YOR316C, strain cot1, hits give low values",1.01
same,normalized growth,"S. cerevisiae deletion strains, locus YPL051W, strain arl3, hits give low values",1.03
same,normalized growth,"S. cerevisiae deletion strains, locus YPL078C, strain atp4, hits give low values",1.02
same,normalized growth,"S. cerevisiae deletion strains, locus YPL106C, strain sse1, hits give low values",0.981
same,normalized growth,"S. cerevisiae deletion strains, locus YPL240C, strain hsp82, hits give low values",1
same,normalized growth,"S. cerevisiae deletion strains, locus YPL241C, strain CIN2, hits give low values",1
same,normalized growth,"S. cerevisiae deletion strains, locus YPL256C, strain CLN2, hits give low values",1.05
same,normalized growth,"S. cerevisiae deletion strains, locus YPR119W, strain clb2, hits give low values",1.01
same,normalized growth,"S. cerevisiae deletion strains, locus YPR141C, strain kar3, hits give low values",1.02
same,normalized growth,"S. cerevisiae deletion strains, locus YPR163C, strain tif3, hits give low values",1.02
same,normalized growth,"S. cerevisiae deletion strains, locus YPR167C, strain met16, hits give low values",1.01
same,normalized growth,"S. cerevisiae deletion strains, strain wtn01, hits give low values",1.02
same,normalized growth,"S. cerevisiae strains, strain wild type, hits give low values",1.02

# From PubChem BioAssay AID1159580 (chemical genetic matrix, 2015)
